Active and inactive are the calls of the source. Unless noted, no rule for the calls is given here.
Columns and labels:
[1] = system: XIP peptide (Xip251-270) binding; assay: small-molecule binders of XIP peptide, primary screen, biochemical, small-molecule microarray, fluorescence 635/667 nm, 0.1 µg/mL protein (AID 1182); conditions: fluorescent protein binding, 635 nm, higher = more signal, called active from +8 up or from −8 down
[2] = system: XIP peptide (Xip251-270); assay: small-molecule binders of XIP peptide, primary screen, biochemical, small-molecule microarray, fluorescence 635/667 nm, 0.5 µg/mL protein (AID 1183); conditions: small-molecule microarray binding, fluorescence 635 nm; higher = more signal
[3] = Plasmodium falciparum growth inhibition, primary screen, strain 3D7, DAPI fluorescence, 100 nL (AID 1184);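 also: parasites grown inside human red blood cells in medium with human serum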; conditions: P. falciparum 3D7 growth, 3 d, higher = more signal
[4] = molecular target: Homeobox protein Hox-A13 (Mus musculus) (UniProt Q62424); assay: inhibitors of HoxA13-DNA binding, primary screen, biochemical, fluorescence polarization, labeled oligonucleotide (AID 1185); conditions: 15 min, higher = more signal, called active from +8 up or from −8 down
[5] = inhibitors of hydroxyurea-induced Chk1 phosphorylation, primary screen, imaging, HeLa, phospho-Chk1 antibody, percent positive cells (AID 1186); conditions: hydroxyurea-induced phospho-Chk1 immunofluorescence imaging, higher = more signal
[6] = inhibitors of hydroxyurea-induced Chk1 phosphorylation, primary screen, imaging, HeLa, phospho-Chk1 nuclear intensity (AID 1187); conditions: hydroxyurea-induced phospho-Chk1 immunofluorescence imaging, higher = more signal

Sequence of Homeobox protein Hox-A13 (Mus musculus) (Q62424 whole entry, looked up): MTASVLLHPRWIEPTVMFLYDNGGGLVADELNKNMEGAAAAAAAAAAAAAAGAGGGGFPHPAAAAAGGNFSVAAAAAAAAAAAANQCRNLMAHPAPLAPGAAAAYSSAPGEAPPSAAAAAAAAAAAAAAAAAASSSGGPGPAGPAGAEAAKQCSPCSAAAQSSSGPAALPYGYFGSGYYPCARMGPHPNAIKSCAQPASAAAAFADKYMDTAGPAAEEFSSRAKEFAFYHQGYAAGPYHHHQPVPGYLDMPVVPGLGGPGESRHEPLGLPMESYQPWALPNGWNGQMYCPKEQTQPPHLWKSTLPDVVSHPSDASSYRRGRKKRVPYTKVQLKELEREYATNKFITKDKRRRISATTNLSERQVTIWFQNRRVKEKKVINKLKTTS

Row | Compound | composite z-score [1] | composite z-score [2] | z-score [3] | z-score [4] | z-score [5] | z-score [6]
1 | COc1cc(C(O)C2C=CC3C(=O)N(Cc4ccccc4)C(=O)C3N2n2cnnc2)cc(OC)c1OC (stereo unspecified) | 0.494 (inactive) | 0.435 | 0.551 | -1.38 (inactive) | 0.102 (inactive) | 0.263 (inactive)
2 | [N-]=[N+]=NCc1ccccc1C[C@]1(C(=O)N2CCOCC2)COC(c2ccc(OCCCO)cc2)=N1 | 0.15 (inactive) | 0.711 | -2.2 | -4.87 (inactive) | -0.677 (inactive) | -0.718 (inactive)
3 | COc1cc(NN2C(C(O)C3CCCCC3)C=CC3C(=O)N(c4ccccc4)C(=O)C32)cc(OC)c1OC (stereo unspecified) | 1.15 (inactive) | 0.751 | -0.495 | -4.43 (inactive) | 0.0699 (inactive) | -0.253 (inactive)
4 | O=c1cccc(-c2ccc(F)cc2)o1 | -0.133 (inactive) | 0.472 | 1.07 | -0.287 (inactive) | 0.454 (inactive) | 0.606 (inactive)
5 | CN(C)C(=O)[C@@]1(Cc2ccccc2)COC(c2ccc(OCCCO)cc2)=N1 | 0.205 (inactive) | 0.845 | -0.627 | -6.02 (inactive) | -1.01 (inactive) | -1.03 (inactive)
6 | CCOC(=O)C[C@H]1[C@H](OC(=O)c2ccc(C(=O)c3ccccc3)cc2)[C@@H](NC(=O)CC(C)C)c2cc(OCCCO)ccc2N1C(=O)Cc1ccc(OC)cc1 | 0.595 (inactive) | 0.396 | -0.241 | -3.06 (inactive) | 0.291 (inactive) | -0.261 (inactive)
7 | COCCCNC(=O)[C@@]1(Sc2ccc(C)cc2)CC(=O)N(Cc2ccccc2Cl)[C@@H]1c1ccc(CO)cc1I | -0.517 (inactive) | 0.194 | 1.22 | -2.55 (inactive) | 0.234 (inactive) | 0.456 (inactive)
8 | O=C(O)[C@@H]1C[C@@H]2C(=O)N3CCC[C@H]3C(=O)N2[C@@H]1c1cccc(OCCO)c1 | 2 (inactive) | 0.932 | -0.382 | -2.19 (inactive) | 0.299 (inactive) | -0.0384 (inactive)
9 | C=CCNC(=O)[C@@H]1[C@H]2C(=O)O[C@H](c3ccccc3)[C@H](c3ccccc3)N2[C@H](c2ccc(O)cc2)[C@@]12C(=O)Nc1ccc(C#CCC(C(=O)OC)C(=O)OC)cc12 | 1.03 (inactive) | 0.729 | -1.84 | -2.97 (inactive) | -0.267 (inactive) | -0.625 (inactive)
10 | COCCOC(=O)N1C(=O)[C@@]2(c3cc(C#CCNC(N)=O)ccc31)[C@H](c1ccc(OCCO)cc1)N1[C@H](c3ccccc3)[C@H](c3ccccc3)OC(=O)[C@H]1[C@@H]2C(=O)NC[C@H](O)c1ccccc1 | 0.586 (inactive) | 0.644 | -0.599 | -1.94 (inactive) | -0.3 (inactive) | -0.102 (inactive)
11 | CC(C)OC(=O)CC(=O)CC(O)c1ccc([N+](=O)[O-])cc1 (stereo unspecified) | 0.319 (inactive) | 0.469 | 0.697 | -1.67 (inactive) | -0.0884 (inactive) | -0.438 (inactive)
12 | O=C1OCCC=C[C@H]2OC34C=CCN(c5ccc(Cl)cc5)C(=O)[C@H]3N(CCCCCCO)C(=O)[C@@H]4C12 (stereo partly specified) | 0.43 (inactive) | -0.619 | -0.278 | -5.62 (inactive) | -0.301 (inactive) | 0.116 (inactive)
13 | O=C1C2C=CC(C(O)c3cc(C(F)(F)F)cc(C(F)(F)F)c3)N(Nc3ccccc3F)C2C(=O)N1c1ccccc1 (stereo unspecified) | 1.22 (inactive) | 0.481 | 0.915 | -2.39 (inactive) | 0.563 (inactive) | 0.544 (inactive)
14 | CC1CC/C=C\[C@H]2OC34C=CCN(C(C)(C)C)C(=O)[C@H]3N(C(CO)C(C)C)C(=O)[C@@H]4C2C(=O)O1 (stereo partly specified) | 1.27 (inactive) | -0.142 | -0.459 | -5.73 (inactive) | 0.015 (inactive) | 0.277 (inactive)
15 | CC(C)CNC(=O)[C@@]1(C)c2ccccc2C(=O)N(Cc2cc(C(F)(F)F)cc(C(F)(F)F)c2)[C@H]1c1ccc(CO)cc1 | -0.337 (inactive) | 0.145 | -0.607 | -2.63 (inactive) | 0.0613 (inactive) | 0.447 (inactive)
16 | COC(=O)[C@@]1(Cc2ccccc2CN=[N+]=[N-])N=C(c2ccc(OCCCO)cc2)O[C@H]1c1ccccc1CN=[N+]=[N-] | 0.192 (inactive) | 0.723 | -2.2 | 0.87 (inactive) | -0.598 (inactive) | -0.223 (inactive)
17 | C=CCC(OC(C)=O)[C@@H]1[C@@H](N(Cc2cc3ccccc3o2)C(=O)c2ccc(-c3ccccc3)cc2)c2cc(OCCCO)ccc2N1C(=O)Cc1ccc(OC)cc1 (stereo partly specified) | 0.112 (inactive) | 0.0332 | -0.846 | -1.8 (inactive) | 0.754 (inactive) | 0.0035 (inactive)
18 | CCOC(=O)C=Cc1ccccc1O | 1.39 (inactive) | 0.322 | -1.39 | -0.772 (inactive) | -0.312 (inactive) | -0.678 (inactive)
19 | CN(C)C(=O)[C@@]1(CCC(=O)OC(C)(C)C)N=C(c2ccc(OCCCO)cc2)O[C@H]1c1ccccc1CN=[N+]=[N-] | 1.14 (inactive) | 0.316 | -2.32 | -5.91 (inactive) | 0.234 (inactive) | 0.422 (inactive)
20 | COC(=O)[C@@]1(Cc2ccccc2)[C@H]2c3cc(C(=O)N4CCCC4)n(CCSCCO)c3C[C@H]2CN1C(=O)c1ccccc1 | 0.343 (inactive) | 0.752 | -1.7 | -5.06 (inactive) | 1.45 (inactive) | 0.501 (inactive)
21 | C=CCN1C(=O)[C@]2(O[C@H](CCO)[C@@H]([Si](C)(C)c3ccc(OC)cc3)[C@@H]2C)c2cc(NC(=O)c3ccc(OC)cc3)ccc21 | -0.129 (inactive) | 0.456 | -2.64 | -5.32 (inactive) | -0.97 (inactive) | -0.881 (inactive)
22 | C=CCNC(=O)[C@H]1[C@@H]2C(=O)O[C@@H](c3ccccc3)[C@@H](c3ccccc3)N2[C@@H](c2ccc(OCCO)cc2)[C@]12C(=O)Nc1ccc(C#CCNC(N)=O)cc12 | 0.952 (inactive) | 0.512 | -1.13 | -3.66 (inactive) | 0.0622 (inactive) | 0.183 (inactive)
23 | CCN(CC)c1ccc(N2CC=CC34O[C@@H]5C=CCCOC(=O)C5[C@H]3C(=O)N(CCO)[C@@H]4C2=O)cc1 (stereo partly specified) | -0.828 (inactive) | -0.72 | 0.0497 | -5.85 (inactive) | -0.516 (inactive) | -0.584 (inactive)
24 | COCCOC(=O)N1C(=O)[C@@]2(c3cc(C#Cc4ccc(OC)cc4)ccc31)[C@H](C(=O)NC[C@H](O)c1ccccc1)[C@H]1C(=O)O[C@H](c3ccccc3)[C@H](c3ccccc3)N1[C@@H]2c1ccc(OCCO)cc1 | 0.271 (inactive) | 0.591 | -2.17 | 1.56 (inactive) | 0.0092 (inactive) | 0.117 (inactive)
25 | NC(=O)[C@H]1[C@@H]2C(=O)O[C@@H](c3ccccc3)[C@@H](c3ccccc3)N2[C@@H](c2ccc(O)cc2)[C@]12C(=O)Nc1ccccc12 | -0.367 (inactive) | -0.764 | 0.428 | -5.09 (inactive) | -0.154 (inactive) | -0.112 (inactive)
26 | C=C(/C(=C/C[C@@H](OC(C)=O)c1ccc(OCCO)cc1)c1cc(C(=O)OC)ccc1OC)C(C)C | 0.96 (inactive) | 0.819 | -3 | -4.3 (inactive) | 0.38 (inactive) | 0.578 (inactive)

From PubChem BioAssay
